From PubChem BioAssay (Tox21) come the findings set out here.

Records with an inconclusive call do not appear. A number with no mark means an inactive call. Activity calls are given as the source filed them. Calls come from the whole dose curve.
% is set by controls: 0 for no effect and ±100 for the full control effect; potency is the fitted concentration of half-maximal effect.

Chain of Muscarinic acetylcholine receptor M1 (Homo sapiens) (P11229 whole entry, looked up): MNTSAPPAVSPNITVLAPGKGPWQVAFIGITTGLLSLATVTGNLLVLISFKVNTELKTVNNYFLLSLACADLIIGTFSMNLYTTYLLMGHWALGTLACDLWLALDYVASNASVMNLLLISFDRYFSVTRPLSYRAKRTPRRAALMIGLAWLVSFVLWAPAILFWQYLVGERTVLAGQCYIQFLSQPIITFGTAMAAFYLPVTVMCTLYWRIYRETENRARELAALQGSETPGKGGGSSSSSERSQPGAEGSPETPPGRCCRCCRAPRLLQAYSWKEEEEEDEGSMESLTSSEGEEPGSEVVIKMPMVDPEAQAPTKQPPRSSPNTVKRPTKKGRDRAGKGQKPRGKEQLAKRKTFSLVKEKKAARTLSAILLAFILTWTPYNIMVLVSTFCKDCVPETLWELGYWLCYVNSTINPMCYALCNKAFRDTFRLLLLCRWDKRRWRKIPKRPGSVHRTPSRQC

The target of this experiment is Muscarinic acetylcholine receptor M1 (Homo sapiens) (UniProt P11229). The experiment is described as follows: Cholinergic receptor muscarinic 1 (CHRM1) small molecule antagonists, cell-based qHTS assay (AID 1963588). Note: nearly all actives have a fitted effect of over 40% in size. To be noted: CHRM1-CHO antagonist mode, calcium flux fluorescence; series mostly up to 61.5 µM; activity, negative = inhibition: at the top concentration. An excerpt:
National Center for Advancing Translational Sciences [NCATS]
Division of Preclinical Innovation [DPI]
U.S. Environmental Protection Agency [EPA]
National Institutes of Environmental Health Sciences [NIEHS]
National Toxicology Program [NTP]
U.S. Food and Drug Administration [FDA]
The CHRM1 is a muscarinic receptor. This receptor plays a crucial role in learning and memory processes and has long been identified as a promising therapeutic target for the improvement of cognitive decline in Alzheimer's disease (AD). The CHRM1-CHO cell line stably expressing human muscarinic acetylcholine receptor M1 (CHRM1) can be used for screening agonists and antagonists of interactions between CHRM1 and its ligands. The CHRM1-CHO Calcium Flux Assay is a homogeneous fluorescence-based assay for detecting the intracellular calcium level using FDSS kinetic plate reader system.
Tox21 Assay Protocol Summary:
CHRM1-CHO cells were dispensed at 1000 cells/3uL/well in 1536-well black-clear bottom plates using a Multidrop Dispenser. After the assay plates were incubated at a 37 C/5% CO2 incubator for 18 h, 3 uL of Dye Loading Buffer was transferred to the assay plate by a Flying Reagent Dispenser. The assay plates were incubated at 37 C for 1h. For antagonist mode, 23 nL of compounds dissolved in DMSO, positive controls or DMSO only was transferred to the assay plate by a pin tool. After 5 min incubation at room temperature, 1.5 uL of acetylcholine at 50nM was added to each well. The fluorescence intensity in the plates was measured using FDSS 7000EX kinetic plate reader for 3 min at 1 sec intervals. Each test compound was measured at 15 concentrations in three independent runs.
`CC(=O)OC/C=C(/C)CCC=C(C)C`: the “activity, negative = inhibition” value was -4.73%. With `C/C=C/C=C/CO`, the “activity, negative = inhibition” value is 17.5%.

As for `c1ccc2occc2c1`, the “activity, negative = inhibition” value was 9.24%.

On to `CCCCCCCCCCC[C@@H](C[C@@H]1OC(=O)[C@H]1CCCCCC)OC(=O)[C@H](CC(C)C)NC=O`, for which the “activity, negative = inhibition” value is -3.77% [at 28.3 µM].

On to `Brc1c2ccccc2c(Br)c2ccccc12`, for which the activity, negative = inhibition is -2.59% [at 5.58 µM]. The same measure, in the same setting: for `O=C(O)CCc1nc2ccccc2[nH]1` the value was 8.1% [at 28.3 µM]; for `CSc1ccc(C=O)cc1`, 5.06%. As to `CCCCN`, the “activity, negative = inhibition” value was 6.17% [at 28.3 µM]. Same read-out and setting: the figure for `CCOC(=O)CC(O)(CC(=O)OCC)C(=O)OCC` is 62.8%; for `O=C(Nc1cccc(C(F)(F)F)c1)c1cc(Br)cc(Br)c1O` it is -5.04%; for `CN(C)c1ccncc1` it is -6.9%.

Regarding `C=CC(C)=CCC=C(C)C`, the “activity, negative = inhibition” value was -18.4%. The same measure, in the same setting: for `CNc1ncnc2nc[nH]c12` the value was 5.91%.

`CC1(CN2CCC(n3c(=O)[nH]c4ccccc43)CC2)OCc2ccccc2-n2cccc21` (stereo not given): the “activity, negative = inhibition” value is -14.4% [at 28.3 µM]. The same measure, in the same setting: the figure for `CC1(C)[C@@H](O)CC[C@]2(C)[C@H]3C(=O)C=C4[C@@H]5C[C@@](C)(C(=O)O)CC[C@]5(C)CC[C@@]4(C)[C@]3(C)CC[C@@H]12` is -3.14%; for `CCCCC/C=C\C=C\C(=O)OCC` it is -5.72%. Still for that read-out and setting: the figure for `c1ccc(B(c2ccccc2)c2ccccc2)cc1` is -9.05%. The same measure, in the same setting: the figure for `CC(CCO)CCCC(C)(C)O` (stereo not given) is 22.9%; for `CCCCC/C=C\C/C=C\CCCCCCCC(=O)NC(C)c1ccccc1` (stereo not given) it is 0.643% [at 28.3 µM]; for `CC/C(=C(\c1ccc(O)cc1)c1ccc(OCCN(C)C)cc1)c1ccccc1` it is -8.74%. Take `CCC(CC)Nc1ccc(C)c(C)c1`: the “activity, negative = inhibition” value was -30%. As to `CC(O)C#CC(C)O` (stereo not given), the “activity, negative = inhibition” value was 3.53%. On to `[O-][N+](=Nc1ccccc1)c1ccccc1`, for which the “activity, negative = inhibition” value was 1.66%. In the case of `Cc1cccc(Nc2ccccc2)c1`, the “activity, negative = inhibition” value was -15.1%.

As for `CC(C)N(c1ccccc1)C(C)C`, the “activity, negative = inhibition” value is 6.66%. Regarding `Brc1cc2ccccc2c2ccccc12`, the “activity, negative = inhibition” value is 4.55%. Still for that read-out and setting: for `CC(C)C(C)C` the value was -11.7%; for `C=C[Si]1(C)O[Si](C)(C=C)O[Si](C)(C=C)O[Si](C)(C=C)O1` (stereo not given), -9.24%. For `CC1=NN(c2cccc(S(=O)(=O)O)c2)C(=O)C1`, the “activity, negative = inhibition” value was -1.7%. The same measure, in the same setting: for `Cc1ccc2nc(-c3ccc(N)cc3)sc2c1S(=O)(=O)O` the value was -8.61% [at 28.3 µM]. Same read-out and setting: the figure for `CCN(Cc1cccnc1)C(=O)c1cccc(Cl)c1[C@]1(C)C(=O)N(Cc2ccc(OC)cc2OC)c2ccc(Cl)cc21` is -1.85%; for `CC(C)(CO)[N+](=O)[O-]` it is -3.02%; for `COC(Cc1ccccc1)OC` it is -10.6%.

For the compound `Cc1cc(CCN2CCN(c3nsc4ccccc34)CC2)cc2c1NC(=O)CC2(C)C`, the Potency is 16.8 µM (active). In the case of `CC(=O)OCCC(C)CC(C)(C)C` (stereo not given), the “activity, negative = inhibition” value was 5.31%. In the case of `C=CCCC(=O)O`, the “activity, negative = inhibition” value was 0.967%. Still for that read-out and setting: for `FC(F)(Cl)C(F)(Cl)Cl` the value was -23.8%. As to `CSc1ccc2c(c1)C(N1CCN(C)CC1)Cc1ccccc1S2` (stereo not given), the Potency was 0.729 µM (active). Take `O=C1Nc2ccc([N+](=O)[O-])cc2C1=O`: the “activity, negative = inhibition” value is -4.41%. Still for that read-out and setting: the figure for `CCCc1ccc(OC)cc1` is -8.28%.
